Records with an inconclusive call do not appear. The source made the active and inactive calls. Unless noted, calls come from the whole dose curve; as a rule, active = well fitted curve in the direction sought with a large enough effect; inconclusive = small, poorly fitted or top-dose-only effect, or another doubt; inactive = no such curve, though single readings can be large; an effect the other way counts as inactive or inconclusive.
Tests used:
[1] = AP1 Signaling Pathway (AID 357; active = well fitted curve in either direction with a large enough effect, not every such curve was filed as active;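 note: ME-180 reporter cells stimulated with EGF at its EC50 level; % is set by controls: 0 for no effect and ±100 for the full control effect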); conditions: ME-180 AP-1-bla reporter, EGF-induced, beta-lactamase ratio, 5 h; at 7.69 µM (top of the series) unless noted
Summary of the method: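 Modulation of EGF-driven AP-1 transcription was assessed with a beta-lactamase reporter in ME-180 cells. Compound and EC50 EGF were co-incubated 5 hours at 37 °C before 2.5-hour CCF4 loading at room temperature and dual-emission reading.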

[2] = biological target: Cytochrome P450 1A2 (Homo sapiens) (UniProt P05177); test: p450-cyp1a2 (AID 410; calls by dose curve;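 note: -100% = full effect of reference inhibitor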)
Chain of Cytochrome P450 1A2 (Homo sapiens) (P05177 whole entry, looked up): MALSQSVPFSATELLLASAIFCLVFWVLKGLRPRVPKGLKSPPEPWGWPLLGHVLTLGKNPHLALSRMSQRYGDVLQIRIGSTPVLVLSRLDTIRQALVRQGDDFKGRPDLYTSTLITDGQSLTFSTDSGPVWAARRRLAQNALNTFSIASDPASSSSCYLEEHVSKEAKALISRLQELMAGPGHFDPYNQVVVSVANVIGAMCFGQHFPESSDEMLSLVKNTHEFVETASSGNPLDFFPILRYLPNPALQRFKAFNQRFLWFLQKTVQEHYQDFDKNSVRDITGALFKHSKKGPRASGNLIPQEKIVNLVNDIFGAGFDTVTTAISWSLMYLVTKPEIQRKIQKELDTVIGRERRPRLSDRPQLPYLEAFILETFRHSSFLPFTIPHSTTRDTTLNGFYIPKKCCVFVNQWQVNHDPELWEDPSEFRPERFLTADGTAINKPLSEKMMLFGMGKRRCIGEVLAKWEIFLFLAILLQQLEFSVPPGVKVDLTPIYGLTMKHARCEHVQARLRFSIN
Summary of the method: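 20nM CYP1A2, 100uM Luciferin-ME (=Km), 100mM KPO4; cpd 10 min RT; +NADPH regen, 60 min RT; stop/detect 20 min; luminescence. Normalized to furafylline 57 uM = full inhibition.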

[3] = NFAT Signaling Pathway (AID 444; active = well fitted curve in either direction with a large enough effect, not every such curve was filed as active;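 note: carbachol stimulus at about its EC50 of 1 µM final; % is set by controls: 0 for no effect and ±100 for the full control effect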); conditions: Jurkat NFAT-bla M1, carbachol, beta-lactamase ratio, 5 h; at 7.69 µM (top of the series) unless noted
Summary of the method: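 Read-out: CCF4 FRET ratio (460 nm/530 nm) after 1 h RT dye loading, used for %activity and AC50 from titration series. Cells: Jurkat NFAT-β-lactamase/M1 line, treated with compound plus 1 uM carbachol for 5 h, 37 °C.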

[4] = Stat Signaling Pathway (AID 446; active = well fitted curve in either direction with a large enough effect, not every such curve was filed as active;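 note: ME-180 cervical cancer cells given 40 pM IL-6 alongside compound; SIE-controlled beta-lactamase reporter measured as 460/530 nm FRET emission ratio; % is set by controls: 0 for no effect and ±100 for the full control effect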); conditions: ME-180 (cervical carcinoma) SIE beta-lactamase reporter, IL-6 stimulated, 5 h; at 7.69 µM (top of the series) unless noted
Summary of the method: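 Compound effects on IL-6-induced STAT reporter activity were measured in ME-180 cells. After overnight culture, cells were co-treated with 40 pM IL-6 for 5 hrs before beta-lactamase substrate loading at room temperature.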

[5] = biological target: Glucocorticoid receptor (Homo sapiens) (UniProt P04150); test: GR-GFP Redistribution (AID 450;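 active = compounds whose dose series gives a full or clear partial fitted curve of increased nuclear translocation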; note: potency is the fitted concentration of half-maximal effect); conditions: U2OS GR-GFP nuclear translocation, laser cytometry, 2 h
Chain of Glucocorticoid receptor (Homo sapiens) (P04150 whole entry, looked up, the tested form may be a part): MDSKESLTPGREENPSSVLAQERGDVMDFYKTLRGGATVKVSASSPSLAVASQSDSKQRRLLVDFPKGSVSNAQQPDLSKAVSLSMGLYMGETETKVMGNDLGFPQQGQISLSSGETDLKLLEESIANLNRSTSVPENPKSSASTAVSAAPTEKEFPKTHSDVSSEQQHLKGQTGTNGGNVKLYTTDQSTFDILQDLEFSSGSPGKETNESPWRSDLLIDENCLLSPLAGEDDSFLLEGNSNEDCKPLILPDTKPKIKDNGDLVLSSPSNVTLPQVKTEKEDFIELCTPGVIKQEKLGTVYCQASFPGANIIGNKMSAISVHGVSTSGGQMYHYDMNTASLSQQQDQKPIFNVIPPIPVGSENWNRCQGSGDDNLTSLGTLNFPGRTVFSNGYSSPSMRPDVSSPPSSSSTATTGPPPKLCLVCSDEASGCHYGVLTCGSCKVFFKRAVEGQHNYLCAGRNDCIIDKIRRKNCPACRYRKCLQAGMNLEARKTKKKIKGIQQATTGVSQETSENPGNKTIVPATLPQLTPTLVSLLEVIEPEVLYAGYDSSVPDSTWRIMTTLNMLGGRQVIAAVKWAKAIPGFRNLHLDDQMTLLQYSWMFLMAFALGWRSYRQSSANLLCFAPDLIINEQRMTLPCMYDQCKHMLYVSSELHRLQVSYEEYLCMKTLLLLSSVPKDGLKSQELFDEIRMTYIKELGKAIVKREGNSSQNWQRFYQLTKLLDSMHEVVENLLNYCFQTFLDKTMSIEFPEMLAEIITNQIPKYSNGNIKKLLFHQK

[6] = biological target: Glucocorticoid receptor (Homo sapiens) (UniProt P04150); test: GR-EFC Redistribution (AID 451; calls by dose curve; note: potency is the fitted concentration of half-maximal effect); conditions: CHO-K1 GR-EFC translocation, beta-gal luminescence, 2 h
Summary of the method: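 Translocation of GR-ED fusion to nuclear EA restores b-gal, read by luminescence after 1 h room-temperature detection. Engineered CHO-K1 biosensor cells, 1,000/well, exposed 2 h at 37 C to titrations up to 46 uM final.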

[7] = biological target: Mitogen-activated protein kinase 10 (Mus musculus) (UniProt Q61831); test: JNK3 AlphaScreen Assay (AID 530; active = well fitted curve in either direction with a large enough effect, not every such curve was filed as active;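 note: kinase came from lysate of stimulated human HepG2 cells; signal reports phosphorylation of biotinylated GST-cJun 1-79 at Ser73 with 10 µM ATP; % is set by controls: 0 for no effect and ±100 for the full control effect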)
Summary of the method: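 Kinase buffer: 20 mM Tris-HCl pH 7.6, 10 mM MgCl2, 1 mM DTT, 0.1 mM Na3VO4, 0.01% Tween-20; ATP 10 uM. Substrate biotin-GST-cJun(1-79), enzyme from activated HepG2 lysates. Detection by Ser73 phospho-antibody AlphaScreen.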

[8] = biological target: 3',5'-cyclic-AMP phosphodiesterase 4B (Homo sapiens) (UniProt Q07343); test: qHTS Assay for Inhibitors of PDE-IV (AID 607; active = well fitted activation curve with a large enough effect in the main read-out, with a control signal flat, not every such curve was filed as active; note: % of control where 0% means no effect)
Chain of 3',5'-cyclic-AMP phosphodiesterase 4B (Homo sapiens) (Q07343 whole entry, looked up): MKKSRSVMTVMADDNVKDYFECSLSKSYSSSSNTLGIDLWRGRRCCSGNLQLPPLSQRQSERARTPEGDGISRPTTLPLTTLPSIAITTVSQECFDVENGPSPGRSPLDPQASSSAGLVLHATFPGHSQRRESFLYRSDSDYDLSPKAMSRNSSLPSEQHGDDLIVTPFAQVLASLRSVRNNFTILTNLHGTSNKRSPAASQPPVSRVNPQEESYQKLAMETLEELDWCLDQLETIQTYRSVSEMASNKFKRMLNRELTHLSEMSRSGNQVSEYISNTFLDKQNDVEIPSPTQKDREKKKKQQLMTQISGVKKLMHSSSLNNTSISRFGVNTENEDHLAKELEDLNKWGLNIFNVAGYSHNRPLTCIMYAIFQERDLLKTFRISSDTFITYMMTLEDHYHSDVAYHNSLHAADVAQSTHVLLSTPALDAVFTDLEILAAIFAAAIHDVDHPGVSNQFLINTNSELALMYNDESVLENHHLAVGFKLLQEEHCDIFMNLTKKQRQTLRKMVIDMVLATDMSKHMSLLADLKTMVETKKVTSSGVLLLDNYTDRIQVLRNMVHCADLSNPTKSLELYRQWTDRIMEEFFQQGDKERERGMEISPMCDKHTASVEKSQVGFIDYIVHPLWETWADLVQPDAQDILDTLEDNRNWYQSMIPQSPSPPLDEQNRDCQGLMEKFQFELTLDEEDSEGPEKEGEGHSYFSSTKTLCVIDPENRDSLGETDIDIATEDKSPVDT
Summary of the method: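 ACTOne HEK293 cells carry a modified cAMP-gated CNG channel and express endogenous PDE4; plated 1000 cells/well, compounds up to 22.9 uM final. Membrane-potential dye fluorescence (ex 535/em 590) was read; parental cells received 10 uM forskolin + 100 uM RO 20-1724.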

[9] = biological target: Guanine nucleotide-binding protein G(i) subunit alpha-1 (Homo sapiens) (UniProt P63096); test: qHTS Assay for Inhibitors of RGS12 GoLoco Motif Activity (Green Fluorophore) (AID 879);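 note: 0% = labeled peptide with Gαi1 and full inhibition = labeled peptide alone without protein; negative values mean loss of peptide binding seen as reduced polarization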
Chain of Guanine nucleotide-binding protein G(i) subunit alpha-1 (Homo sapiens) (P63096 whole entry, looked up): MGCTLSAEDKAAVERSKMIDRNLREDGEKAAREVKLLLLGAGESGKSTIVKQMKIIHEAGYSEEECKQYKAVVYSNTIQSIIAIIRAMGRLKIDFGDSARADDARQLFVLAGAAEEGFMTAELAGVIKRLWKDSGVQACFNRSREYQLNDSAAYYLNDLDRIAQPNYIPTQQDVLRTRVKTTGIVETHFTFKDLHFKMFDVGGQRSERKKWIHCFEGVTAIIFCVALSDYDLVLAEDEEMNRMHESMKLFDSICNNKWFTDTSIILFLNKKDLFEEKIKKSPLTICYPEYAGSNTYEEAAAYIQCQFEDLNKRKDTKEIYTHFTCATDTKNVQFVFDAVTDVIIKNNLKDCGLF
Summary of the method: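 A drop in FITC polarization marked displacement of the FITC-tagged RGS12 GoLoco peptide (10 nM) from Gαi1 (50 nM). Compounds were incubated 10 min at room temperature in Tris pH 7.5 buffer containing 150 mM NaCl, 0.1 mM GDP and 0.05% NP40; unlabeled peptide titration served as control.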

[10] = biological target: Cytochrome P450 2C19 (Homo sapiens) (UniProt P33261); test: qHTS Assay for Inhibitors and Substrates of Cytochrome P450 2C19 (AID 899); note: % is set by controls: 0 for no effect and ±100 for the full control effect; nearly all actives have a fitted effect of over 60% in size
Chain of Cytochrome P450 2C19 (Homo sapiens) (P33261 whole entry, looked up): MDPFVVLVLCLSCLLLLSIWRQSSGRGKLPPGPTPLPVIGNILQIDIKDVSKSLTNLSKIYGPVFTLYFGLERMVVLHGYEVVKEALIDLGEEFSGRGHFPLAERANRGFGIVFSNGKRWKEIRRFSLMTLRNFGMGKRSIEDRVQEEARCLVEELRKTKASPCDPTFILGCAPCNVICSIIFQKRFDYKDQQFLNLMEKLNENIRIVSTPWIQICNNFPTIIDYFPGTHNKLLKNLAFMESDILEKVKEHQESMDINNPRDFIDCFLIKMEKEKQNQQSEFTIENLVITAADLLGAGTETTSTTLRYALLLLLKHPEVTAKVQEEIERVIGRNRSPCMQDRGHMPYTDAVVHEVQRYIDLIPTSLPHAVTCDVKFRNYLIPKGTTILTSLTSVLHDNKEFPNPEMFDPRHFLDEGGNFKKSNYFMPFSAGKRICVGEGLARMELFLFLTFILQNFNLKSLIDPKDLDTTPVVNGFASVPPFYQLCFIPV
Summary of the method: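 5nM enzyme + 10uM Luciferin-H EGE (=KM), 50mM KPO4; cpd pin-transferred, 10 min 37C; NADPH regen, 60 min 37C; stopped w/ luciferin detection reagent, 20 min; luminescence. Normalized to 57uM ketoconazole (AC100).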

[11] = qHTS Assay for Identification of Small Molecule Agonists for Thrombopoietin (TPO) Signaling Pathway (AID 917); note: % is set by controls: 0 for no effect and ±100 for the full control effect
Summary of the method: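 First, Ba/F3 cells with human TPO receptor were held overnight without IL-3. Next, compounds and TPO (26 pM final) were added. After 24 hrs at 37 C, luciferase detection reagent was added and luminescence measured following 10 min at room temperature.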

[12] = biological target: Muscarinic acetylcholine receptor M1 (Rattus norvegicus) (UniProt P08482); test: qHTS Assay for Antagonists of Acetylcholine Muscarinic M1 Receptor: Measurement of IP-One Response (AID 944); note: nearly all actives have a fitted effect of over 75% in size
Chain of Muscarinic acetylcholine receptor M1 (Rattus norvegicus) (P08482 whole entry, looked up): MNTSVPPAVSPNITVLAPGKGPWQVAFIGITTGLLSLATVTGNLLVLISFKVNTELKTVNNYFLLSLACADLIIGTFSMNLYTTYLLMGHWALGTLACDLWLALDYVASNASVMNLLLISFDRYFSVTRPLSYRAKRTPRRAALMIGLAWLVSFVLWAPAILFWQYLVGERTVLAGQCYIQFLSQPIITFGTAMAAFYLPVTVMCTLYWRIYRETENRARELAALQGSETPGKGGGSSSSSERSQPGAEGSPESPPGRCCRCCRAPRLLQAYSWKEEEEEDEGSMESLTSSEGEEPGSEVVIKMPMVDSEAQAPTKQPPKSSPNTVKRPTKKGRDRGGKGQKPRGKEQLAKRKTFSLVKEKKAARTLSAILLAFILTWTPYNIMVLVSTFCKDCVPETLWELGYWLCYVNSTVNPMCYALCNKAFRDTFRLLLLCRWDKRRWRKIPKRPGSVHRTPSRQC
Summary of the method: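 Read-out: HTRF competition between d2-IP1 and Eu-cryptate anti-IP1 antibody, emission 620 and 665 nm. Stimulus was carbachol, EC80 (200 nM), for 30 min in M1-CHO cells (rat receptor), after 10 min compound pre-treatment.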

[13] = biological target: Pyruvate kinase (Leishmania mexicana) (UniProt Q27686); test: qHTS Validation Assay for Inhibitors of Leishmania Mexicana Pyruvate Kinase (AID 945);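 note: 0% = DMSO only neutral control wells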
Chain of Pyruvate kinase (Leishmania mexicana) (Q27686 2-499 E452W): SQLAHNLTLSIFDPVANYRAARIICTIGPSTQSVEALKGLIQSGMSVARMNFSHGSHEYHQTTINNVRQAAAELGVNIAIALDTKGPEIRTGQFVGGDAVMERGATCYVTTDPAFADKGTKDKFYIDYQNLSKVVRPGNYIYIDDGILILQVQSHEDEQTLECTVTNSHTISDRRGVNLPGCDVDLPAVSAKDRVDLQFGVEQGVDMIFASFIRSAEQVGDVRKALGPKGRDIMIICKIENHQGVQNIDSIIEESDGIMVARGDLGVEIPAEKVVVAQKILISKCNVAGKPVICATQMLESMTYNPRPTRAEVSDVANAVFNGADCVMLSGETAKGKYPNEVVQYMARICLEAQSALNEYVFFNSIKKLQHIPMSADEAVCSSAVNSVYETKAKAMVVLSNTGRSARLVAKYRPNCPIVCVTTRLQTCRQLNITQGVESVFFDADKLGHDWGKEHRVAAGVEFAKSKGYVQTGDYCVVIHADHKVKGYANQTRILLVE
Summary of the method: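 Purified LmPYK (E451W mutant, 0.2 nM) was incubated 1 h at room temperature with 0.5 mM PEP and 0.1 mM ADP in 50 mM imidazole pH 7.2, 50 mM KCl, 7 mM MgCl2; ATP formed was read by PKLight luminescence, normalized to DMSO wells.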

[14] = biological target: Alpha-galactosidase A (Homo sapiens) (UniProt P06280); test: Counterscreen for Glucocerebrosidase Inhibitors: qHTS Assay for Human alpha-Galactosidase at pH 4.5 (AID 992); note: 0% is about no effect
Chain of Alpha-galactosidase A (Homo sapiens) (P06280 whole entry, looked up): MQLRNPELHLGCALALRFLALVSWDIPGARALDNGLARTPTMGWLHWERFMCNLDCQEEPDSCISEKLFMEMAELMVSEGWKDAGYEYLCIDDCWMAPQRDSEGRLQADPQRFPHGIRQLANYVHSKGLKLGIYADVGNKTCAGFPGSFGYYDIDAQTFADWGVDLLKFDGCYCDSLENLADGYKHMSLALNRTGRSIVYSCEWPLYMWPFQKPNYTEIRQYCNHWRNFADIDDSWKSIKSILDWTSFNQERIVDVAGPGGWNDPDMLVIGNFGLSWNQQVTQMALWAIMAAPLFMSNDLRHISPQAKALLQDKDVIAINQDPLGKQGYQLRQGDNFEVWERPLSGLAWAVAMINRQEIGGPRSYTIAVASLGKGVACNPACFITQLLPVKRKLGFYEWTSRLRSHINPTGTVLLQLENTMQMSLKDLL
Summary of the method: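 Citrate buffer pH 4.5, Tween-20 0.005%. Enzyme 2 nM, substrate 80 uM, 20 min RT. Stop pH 10. Fluorescence Ex 365/Em 440. AC50 by Hill fit.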

[15] = biological target: alpha-glucosidase (Oryza sativa, rice) (UniProt Q653V4); test: Counterscreen for Glucocerebrosidase Inhibitors: qHTS Assay for Rice alpha-Glucosidase at pH 5.0 (AID 997);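 note: 0% = full activity with enzyme and -100% = basal without enzyme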
Summary of the method: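 Endpoint fluorogenic assay at pH 5.0: compounds (0.7 nM to 77 uM) titrated against 4 nM rice enzyme and 400 uM 4-MU-alpha-glucoside for 20 min at room temperature; NaOH/glycine stop, read ex 365/em 440 nm, Hill-fitted AC50.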

[16] = biological target: Cytochrome P450 3A4 (Homo sapiens) (UniProt P08684); test: qHTS Assay for Activators of Cytochrome P450 3A4 (AID 885); note: nearly all actives have a fitted effect of over 65% in size
Summary of the method: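 CYP3A4 activity: Luciferin-PPXE O-dealkylation, 25uM substrate, 200mM KPO4, RT throughout. Read-out is luciferase luminescence; higher values reflect activation.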

[17] = biological target: Muscarinic acetylcholine receptor M1 (Rattus norvegicus) (UniProt P08482); test: qHTS Assay for Antagonists of Acetylcholine Muscarinic M1 Receptor: Kinetic Measurement of Intracellular Calcium Response (AID 943);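 note: Fluo-4 calcium signal as peak divided by basal fluorescence over 4 min; nearly all actives have a fitted effect of over 75% in size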
Summary of the method: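 Read-out: peak over basal Fluo-4 fluorescence, kinetic at 1 Hz for 4 min after EC80 carbachol (100 nM final). Rat M1-CHO cells, dye loaded 1 h at 37C, compound added 10 min before agonist.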

[18] = biological target: Pyruvate kinase PKM (Homo sapiens) (UniProt P14618); test: qHTS Assay for Activators of Human Muscle Pyruvate Kinase (AID 954; active = well fitted curve in the direction sought with a large enough effect, not every such curve was filed as active;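 note: 0% = uninhibited enzyme and -100% = no enzyme or full thiadiazolimine inhibition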)
Chain of Pyruvate kinase PKM (Homo sapiens) (P14618 whole entry, looked up): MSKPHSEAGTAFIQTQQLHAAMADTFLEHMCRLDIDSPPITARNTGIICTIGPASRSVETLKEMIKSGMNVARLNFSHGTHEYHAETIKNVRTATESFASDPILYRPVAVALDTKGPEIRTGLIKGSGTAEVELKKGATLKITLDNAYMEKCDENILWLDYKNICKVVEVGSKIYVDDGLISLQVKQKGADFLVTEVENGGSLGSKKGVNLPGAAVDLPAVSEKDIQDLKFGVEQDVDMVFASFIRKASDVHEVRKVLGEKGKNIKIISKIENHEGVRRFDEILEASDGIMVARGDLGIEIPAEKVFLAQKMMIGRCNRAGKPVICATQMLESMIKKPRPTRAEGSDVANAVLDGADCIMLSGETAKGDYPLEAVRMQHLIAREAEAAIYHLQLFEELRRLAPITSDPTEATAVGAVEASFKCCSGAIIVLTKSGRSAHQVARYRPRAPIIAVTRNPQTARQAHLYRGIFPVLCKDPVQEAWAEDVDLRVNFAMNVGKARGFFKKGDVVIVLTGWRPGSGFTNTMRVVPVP
Summary of the method: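 A coupled luminescent readout tracked ATP made from ADP by purified PKM2. Final conditions included 0.1 nM enzyme, PEP and ADP at 0.5 and 0.1 mM, pH 7.2 imidazole buffer with BSA, and a one-hour room-temperature reaction.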

[19] = qHTS Assay for Identification of Small Molecule Antagonists for NFkB Signaling Pathway (AID 895; active = well fitted inhibition curve with a large enough effect in the signal ratio, with a control signal flat, not every such curve was filed as active; the % refers to the signal ratio; note: % is set by controls: 0 for no effect and ±100 for the full control effect)
Summary of the method: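 Beta-lactamase reporter read-out (460 and 530 nm emission ratio, 405 nm excitation, 2 hrs substrate loading RT) after 5 hr stimulation with 10 pM TNF alpha in compound-treated NFkB-bla ME-180 cells in low-serum medium.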

[20] = biological target: Cytochrome P450 2D6 (Homo sapiens) (UniProt P10635); test: qHTS Assay for Inhibitors and Substrates of Cytochrome P450 2D6 (AID 891);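 note: luciferin methyl ether substrate demethylated by CYP2D6 with NADPH regeneration; % is set by controls: 0 for no effect and ±100 for the full control effect; nearly all actives have a fitted effect of over 60% in size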
Summary of the method: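 Luminescent read-out of luciferin formed by 5 nM human CYP2D6 demethylating 30 uM Luciferin-ME EGE (Km level) over 60 min at room temperature after NADPH regeneration addition. Data normalized to full inhibition by 1.43 uM quinidine.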

O=C(O)CCC(=O)N1CCC[C@H]1C(=O)O
inactive: activity change, negative = inhibition [1] 14% [at 38 µM] | Potency [2] | activity change, negative = inhibition [3] 7.11% [at 38 µM] | activity, negative = inhibition [4] -28.5% [at 38 µM] | Potency [5] > 46 µM | Potency [6] > 46 µM | Potency [7] | Potency [8] | outcome [9] | Potency [10] | outcome [11] | Potency [12] | outcome [13] | outcome [14] | Potency [15]

O=C(O)/C=C\c1cnc[nH]1
inactive: activity change, negative = inhibition [1] 4.19% [at 38 µM] | Potency [2] | activity change, negative = inhibition [3] 9.72% [at 38 µM] | activity, negative = inhibition [4] 3.14% [at 38 µM] | Potency [5] > 46 µM | Potency [6] > 46 µM | Potency [7] | Potency [8] | outcome [9] | Potency [16] | outcome [11] | Potency [17] | Potency [12] | outcome [18] | outcome [14] | Potency [15]

NCC[C@H]1CCC[C@H](CCN)N1
inactive: activity change, negative = inhibition [1] 2.44% [at 38 µM] | Potency [2] | activity change, negative = inhibition [3] 2.27% [at 38 µM] | activity, negative = inhibition [4] -5.59% [at 38 µM] | Potency [5] > 46 µM | Potency [6] > 46 µM | Potency [7] | Potency [8] | outcome [9] | Potency [19] | outcome [11] | Potency [12] | outcome [13] | outcome [18] | outcome [14] | Potency [15]

N[C@@H](C(=O)O)[C@@H]1C[C@H]1C(=O)O
inactive: activity change, negative = inhibition [1] -6.47% [at 38 µM] | Potency [2] | activity change, negative = inhibition [3] 4.34% [at 38 µM] | activity, negative = inhibition [4] 16.9% [at 38 µM] | Potency [5] > 46 µM | Potency [6] > 46 µM | Potency [7] | Potency [8] | Potency [20] | Potency [10]

C[C@H](O)[C@H](O)[C@@H]1CNc2nc(N)[nH]c(=O)c2N1
inactive: activity change, negative = inhibition [1] 7.68% [at 38 µM] | Potency [2] | activity change, negative = inhibition [3] 7.39% [at 38 µM] | activity, negative = inhibition [4] 18.8% [at 38 µM] | Potency [5] > 46 µM | Potency [6] > 46 µM | Potency [7] | Potency [8] | outcome [9] | outcome [11] | Potency [17] | Potency [12] | outcome [13] | outcome [18] | outcome [14] | Potency [15]
